Here are results for 28 compounds from PubChem BioAssay (EPA / NIEHS).

Activity calls are given as the source filed them. The calls were made as follows: active = hit-call score of the fitted dose curve at least 0.9, where 1 is the maximum; inactive = score below 0.9.

CCAAT/enhancer-binding protein beta (Homo sapiens), sequence (P17676 whole entry, looked up): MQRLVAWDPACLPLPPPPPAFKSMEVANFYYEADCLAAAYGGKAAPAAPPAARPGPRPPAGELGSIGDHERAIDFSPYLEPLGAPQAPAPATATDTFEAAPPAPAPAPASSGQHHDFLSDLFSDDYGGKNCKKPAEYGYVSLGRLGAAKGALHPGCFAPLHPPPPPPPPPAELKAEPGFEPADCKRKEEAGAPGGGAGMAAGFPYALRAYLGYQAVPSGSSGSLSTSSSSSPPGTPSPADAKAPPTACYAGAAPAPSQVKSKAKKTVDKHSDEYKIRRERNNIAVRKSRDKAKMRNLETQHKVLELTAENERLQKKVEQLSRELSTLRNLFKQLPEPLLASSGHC

System in the first experiment: not listed separately
Description: ATG_CRE_CIS: Attagene CIS-FACTORIAL HepG2 Assay for human cAMP Responsive Element (CRE) binding protein 3 (AID 2282926). As to conditions: HepG2 CRE cis-reporter, Attagene multiplexed mRNA; actives raise or lower the signal. The gist of the method:
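Assay format: transient reporter transfection of HepG2, 24 h treatment, total RNA isolation with DNase I step. Reporter abundance read by fluorescence after PCR and capillary separation; DMSO-normalised gain or loss fitting.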
On to `Cc1ccc(N=C=O)cc1N=C=O`, for which the outcome was inactive.
Regarding `[As]#[In]`, the compound was classed as inactive.
Consider `CCCCCCCCOC(=O)c1ccc(C(=O)OCCCCCCCC)c(C(=O)OCCCCCCCC)c1`, for which the compound was classed as inactive.
What is called AC50 is the concentration giving half of the maximal activity seen. As to `CCOC(=O)[C@]1(c2ccccc2)Oc2ccccc2[C@@H]1N`, the AC50 is 20.3 µM (active).
`CN(C)C(=O)Nc1ccc(Cl)cc1`: the compound was called inactive.
For `Nc1ccc(N=Nc2ccccc2)cc1`, the outcome was inactive.
With `O=P(OCCCl)(OCCCl)OCCCl`, the call was inactive.
The same measure, in the same setting: the entry for `C=CCc1ccc2c(c1)OCO2` is “inactive”; for `CC(C)(C)C(O)(CCc1ccc(Cl)cc1)Cn1cncn1` (centres undefined) it is “inactive”.
Regarding `CCC12COCN1COC2`, the call was inactive.
For `N#CC(Br)(Br)C(N)=O`, the compound was classed as inactive.
On to `COC(=O)c1ccccc1N`, for which the compound was called inactive.
Take `O=C(N[C@H](c1ccccc1)[C@@H]1CN2CCC1CC2)c1c(Cl)ccc(C(F)(F)F)c1Cl`: the compound was classed as inactive.
Still for that read-out and setting: the entry for `CN(C)c1ccc(C(=O)c2ccc(N(C)C)cc2)cc1` is “inactive”; for `O=C(Oc1ccc(Br)cc1)N1CCN2CCC1CC2` it is “inactive”; for `Cc1cc(N=Nc2ccccc2C)ccc1N` it is “inactive”.
On the same count and under the same terms, the entry for `OCCCl` is “inactive”.
As to `CC(C)COC(=O)c1ccccc1C(=O)OCC(C)C`, the AC50 is 59.3 µM (active).
With `Clc1ccc(C(c2ccc(Cl)cc2)C(Cl)(Cl)Cl)cc1`, the compound was called inactive.
In the case of `Clc1ccc(Cl)c(Cl)c1`, the outcome was inactive.
`O=[N+]([O-])C(Br)(CO)CO`: the AC50 is 170 µM (active).
As for `OCCOCCO`, the call was inactive.
Regarding `Nc1ccc(Cc2ccc(N)cc2)cc1`, the compound was classed as inactive.
For `Nc1cc(Cl)cc(C(=O)O)c1Cl`, the call was inactive.
`C1=Cc2cccc3cccc1c23`: the result was inactive.
On the same count and under the same terms, the result for `ClCCOCCCl` reads “inactive”.
Consider `Cc1cccc(N)c1N`, for which the AC50 is 158 µM (active).
In the case of `CC(C)(O)c1cnn2c(-c3ccc(F)c(-c4c(F)cccc4C#N)c3)cnc2n1`, the AC50 is 40 µM (active).

In another experiment the target is CCAAT/enhancer-binding protein beta (Homo sapiens) (UniProt P17676). Description: ATG_C_EBP_CIS: Attagene CIS-FACTORIAL HepG2 Assay for human CCAAT/Enhancer Binding Protein (C/EBP) beta (AID 2282927). The following applies: HepG2 Attagene cis-factorial transcription factor reporter; actives raise or lower the signal. The gist of the method:
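Following a 24 h incubation with test chemical, transfected HepG2 cells yielded RNA whose reporter transcripts were quantified by RT-PCR and fluorescent capillary electrophoresis, with DMSO serving as baseline for bidirectional fitting.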
As to `Cc1ccc(N=C=O)cc1N=C=O`, the outcome was inactive.
Consider `[As]#[In]`, for which the outcome was inactive.
With `CCCCCCCCOC(=O)c1ccc(C(=O)OCCCCCCCC)c(C(=O)OCCCCCCCC)c1`, the outcome was inactive.
With `CCOC(=O)[C@]1(c2ccccc2)Oc2ccccc2[C@@H]1N`, the concentration at half-maximal activity (AC50) was 33 µM (active).
As to `CN(C)C(=O)Nc1ccc(Cl)cc1`, the result was inactive.
Take `Nc1ccc(N=Nc2ccccc2)cc1`: the result was inactive.
In the case of `O=P(OCCCl)(OCCCl)OCCCl`, the result was inactive.
Take `C=CCc1ccc2c(c1)OCO2`: the outcome was inactive.
Consider `CC(C)(C)C(O)(CCc1ccc(Cl)cc1)Cn1cncn1` (centres undefined), for which the outcome was inactive.
For the compound `CCC12COCN1COC2`, the outcome was inactive.
On to `N#CC(Br)(Br)C(N)=O`, for which the outcome was inactive.
The same measure, in the same setting: the entry for `COC(=O)c1ccccc1N` is “inactive”; for `O=C(N[C@H](c1ccccc1)[C@@H]1CN2CCC1CC2)c1c(Cl)ccc(C(F)(F)F)c1Cl` it is “inactive”; for `CN(C)c1ccc(C(=O)c2ccc(N(C)C)cc2)cc1` it is “inactive”.
The same measure, in the same setting: the entry for `O=C(Oc1ccc(Br)cc1)N1CCN2CCC1CC2` is “inactive”; for `Cc1cc(N=Nc2ccccc2C)ccc1N` it is “inactive”.
With `OCCCl`, the outcome was inactive.
Still for that read-out and setting: the result for `CC(C)COC(=O)c1ccccc1C(=O)OCC(C)C` reads “inactive”.
`Clc1ccc(C(c2ccc(Cl)cc2)C(Cl)(Cl)Cl)cc1`: the result was inactive.
On the same count and under the same terms, the entry for `Clc1ccc(Cl)c(Cl)c1` is “inactive”.
Turning to `O=[N+]([O-])C(Br)(CO)CO`, the AC50 is 156 µM (active).
Consider `OCCOCCO`, for which the result was inactive.
Same read-out and setting: the entry for `Nc1ccc(Cc2ccc(N)cc2)cc1` is “inactive”; for `Nc1cc(Cl)cc(C(=O)O)c1Cl` it is “inactive”; for `C1=Cc2cccc3cccc1c23` it is “inactive”.
Take `ClCCOCCCl`: the result was inactive.
The same measure, in the same setting: the entry for `Cc1cccc(N)c1N` is “inactive”; for `CC(C)(O)c1cnn2c(-c3ccc(F)c(-c4c(F)cccc4C#N)c3)cnc2n1` it is “inactive”.

System in a further experiment: not listed separately
Description: ATG_CMV_CIS: Attagene CIS-FACTORIAL HepG2 Assay for human CMV (Internal Marker) (AID 2282928).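 Also: endpoint acts as a background internal control marker rather than a target.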 The following applies: HepG2 CMV promoter reporter, transcription factor profiling; actives raise or lower the signal. In short, it runs like this:
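24 h chemical treatment, HepG2 with transient multi-reporter transfection; RNA → oligo(dT) RT → PCR → 6-FAM extension → HpaI digest → CE fluorescence. Bidirectional fit, DMSO negative control.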
On to `[As]#[In]`, for which the compound was classed as inactive.
On the same count and under the same terms, the result for `CCCCCCCCOC(=O)c1ccc(C(=O)OCCCCCCCC)c(C(=O)OCCCCCCCC)c1` reads “inactive”.
Take `CCOC(=O)[C@]1(c2ccccc2)Oc2ccccc2[C@@H]1N`: the AC50 is 33 µM (active).
Turning to `CN(C)C(=O)Nc1ccc(Cl)cc1`, the result was inactive.
On to `O=P(OCCCl)(OCCCl)OCCCl`, for which the compound was classed as inactive.
Consider `C=CCc1ccc2c(c1)OCO2`, for which the outcome was inactive.
The same measure, in the same setting: the result for `CCC12COCN1COC2` reads “inactive”; that for `N#CC(Br)(Br)C(N)=O`, “inactive”; that for `COC(=O)c1ccccc1N`, “inactive”.
On the same count and under the same terms, the result for `O=C(N[C@H](c1ccccc1)[C@@H]1CN2CCC1CC2)c1c(Cl)ccc(C(F)(F)F)c1Cl` reads “inactive”.
Turning to `CC(C)COC(=O)c1ccccc1C(=O)OCC(C)C`, the AC50 is 67.5 µM (active).
Still for that read-out and setting: the result for `Clc1ccc(C(c2ccc(Cl)cc2)C(Cl)(Cl)Cl)cc1` reads 30.2 µM (active).
`Clc1ccc(Cl)c(Cl)c1`: the outcome was inactive.
For the compound `Nc1ccc(Cc2ccc(N)cc2)cc1`, the compound was called inactive.
Take `Nc1cc(Cl)cc(C(=O)O)c1Cl`: the compound was called inactive.
For `C1=Cc2cccc3cccc1c23`, the call was inactive.
Regarding `Cc1cccc(N)c1N`, the AC50 is 30.3 µM (active).
Regarding `CC(C)(O)c1cnn2c(-c3ccc(F)c(-c4c(F)cccc4C#N)c3)cnc2n1`, the compound was called inactive.

System in a further experiment: not listed separately
As to the kind of experiment: ATG_DR4_LXR_CIS: Attagene CIS-FACTORIAL HepG2 Assay for human Liver X Receptor (LXR), DR4 submotif (AID 2282929). The following applies: HepG2 Attagene DR4 cis-reporter, mRNA transcription; actives raise or lower the signal. The gist of the method:
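Transiently transfected HepG2 liver cells; cis-regulated reporters; 24 h dosing. RT-PCR plus CE read-out of reporter mRNA. DMSO baseline, bidirectional curve fitting.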
On to `Cc1ccc(N=C=O)cc1N=C=O`, for which the call was inactive.
Take `Nc1ccc(N=Nc2ccccc2)cc1`: the result was inactive.
For `CC(C)(C)C(O)(CCc1ccc(Cl)cc1)Cn1cncn1` (centres undefined), the AC50 was 152 µM (active).
`CN(C)c1ccc(C(=O)c2ccc(N(C)C)cc2)cc1`: the result was inactive.
The same measure, in the same setting: the entry for `O=C(Oc1ccc(Br)cc1)N1CCN2CCC1CC2` is “inactive”; for `Cc1cc(N=Nc2ccccc2C)ccc1N` it is “inactive”.
Same read-out and setting: the result for `OCCCl` reads “inactive”; that for `O=[N+]([O-])C(Br)(CO)CO`, “inactive”; that for `OCCOCCO`, “inactive”.
On the same count and under the same terms, the result for `ClCCOCCCl` reads “inactive”.
